Here are results for 40 molecules from PubChem BioAssay (NCATS).

“And” between values parts separate entries of the source, which are not always exact repeats. Identical values can stand only once. Results filed as inconclusive are left out. Entries that show only a call come without a potency. More than one record can exist for a structure, and the calls need not agree. The source made the active and inactive calls. Calls come from the whole dose curve; as a rule, active = well fitted inhibition curve with a large enough effect; inconclusive = small, poorly fitted or top-dose-only effect; inactive = no such curve, though single readings can be large or run the other way.
Potency is the fitted concentration of half-maximal effect.

Sequence of Cytochrome P450 2C9 (Homo sapiens) (P11712 whole entry, looked up): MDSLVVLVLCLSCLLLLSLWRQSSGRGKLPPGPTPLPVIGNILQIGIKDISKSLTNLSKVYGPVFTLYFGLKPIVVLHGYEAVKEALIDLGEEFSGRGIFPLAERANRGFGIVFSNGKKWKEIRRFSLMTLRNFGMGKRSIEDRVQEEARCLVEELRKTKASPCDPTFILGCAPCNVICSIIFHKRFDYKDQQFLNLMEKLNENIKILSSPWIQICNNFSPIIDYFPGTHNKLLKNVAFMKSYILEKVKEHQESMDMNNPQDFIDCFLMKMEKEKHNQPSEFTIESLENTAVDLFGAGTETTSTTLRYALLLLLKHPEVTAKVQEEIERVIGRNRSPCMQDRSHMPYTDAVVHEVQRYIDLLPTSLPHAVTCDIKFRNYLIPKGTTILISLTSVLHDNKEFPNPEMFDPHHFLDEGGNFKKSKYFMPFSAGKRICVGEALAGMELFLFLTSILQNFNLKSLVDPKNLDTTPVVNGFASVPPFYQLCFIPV

This experiment has as its target Cytochrome P450 2C9 (Homo sapiens) (UniProt P11712). The experiment is described as follows: qHTS Assay for Inhibitors and Substrates of Cytochrome P450 2C9 (AID 883). Note: nearly all actives have a fitted effect of over 60% in size. The settings on record: recombinant CYP2C9, luciferin-H luminescence, 60 min; series mostly up to 11.4 µM. The essentials: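 A luminogenic readout tracked human CYP2C9 (10nM) converting deoxyluciferin (100uM, at KM) in 25mM KPO4 during 60 min at 37C with regenerated NADPH. Values normalized to 57uM sulphaphenazole as complete inhibition.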
Background: In qHTS, concentration-response curves come from the screen itself.
With `CC(C)=CCC/C(C)=C/C=C/C1=CC2(C)CC1(C)C(/C=C(\C)CCC=C(C)C)CC2=O` (stereo not given), the Potency entry was “inactive”.

Take `CC12C=C(/C=C/c3ccccc3)C(C)(C1)C(c1ccccc1)CC2=O` (stereo not given): the Potency entry was “inactive”.

Take `COc1ccccc1/C=C/C1=CC2(C)CC1(C)C(c1ccccc1OC)CC2=O` (stereo not given): the Potency was 3.98 µM (active).

As to `COC(=O)C1=C(C)N(Cc2ccccc2)C2=C3C(=O)N(c4ccccc4)C(=O)C3[C@@](O)(C(=O)OC)C(=O)N2C1c1ccccc1` (stereo not given in full), the Potency entry was “inactive”.

As for `COc1ccc(C#CC2C=CC(OC(C)=O)C(COC(C)=O)O2)cc1` (stereo not given), the Potency result was “inactive”.

In the case of `CC1Cc2c(-c3ccccc3)nc3c(c2CO1)CN(CCOc1ccccc1)CC3` (stereo not given), the Potency entry is “inactive”.

Consider `CCCCCCC1=Cc2cc(OC)c(OC)cc2C(CC(=O)/C=C/OC)O1` (stereo not given), for which the Potency entry is “inactive”.

For `C=CCOCC/C=C1/c2ccccc2C(OC)C1C` (stereo not given), the Potency result is “inactive”.

On to `CCC(=O)CC(NC(=O)OC)c1ccccc1` (stereo not given), for which the Potency result was “inactive”.

Turning to `COC(=O)C1=C(C)N(Cc2ccccc2)c2c(C(=O)OC)c(C(=O)OC)c(C(=O)OC)c(=O)n2C1c1ccccc1` (stereo not given), the Potency result was “inactive”.

Take `COC(=O)[C@@H]1CC[C@H](C)[C@@H](c2ccc(C)cc2)N1C(=O)c1ccc(/C=N\OC[C@@H](O)[C@H]2O[C@H]3OC(C)(C)O[C@H]3[C@@H]2O)cc1`: the Potency is 2.51 µM (active).

As to `CCCCCCC1=Cc2cc(OC)c(OC)cc2C(C(C(C)=O)C(=O)OC)O1` (stereo not given), the Potency result is “inactive”.

For `OCC1OC(C#Cc2ccccc2)C=CC1O` (stereo not given), the Potency entry is “inactive”.

Turning to `COC(=O)[C@@H]1CC[C@H](C)[C@@H](c2ccc(C)cc2)N1C(=O)c1ccc(/C=N\OC[C@@H](O)COCc2ccco2)cc1`, the Potency was 3.98 µM (active).

`O=C(/C=N/O)NCCCCNC(=O)/C=N/O`: the Potency entry is “inactive”.

As for `C=CCOC(=O)C(C(=O)CC)C(NC(=O)OC)c1ccc(F)cc1` (stereo not given), the Potency result is “inactive”.

For the molecule `CC1CCC(C(=O)O)NC1c1cccc(N2CCOCC2)c1` (stereo not given), the Potency entry is “inactive”.

In the case of `CC12C=C(/C=C/c3ccc(C(F)(F)F)cc3)C(C)(C1)C(c1ccc(C(F)(F)F)cc1)CC2=O` (stereo not given), the Potency result was “inactive”.

Turning to `C=C(C)C(O)/C=C/CCCCCCC` (stereo not given), the Potency result is “inactive”.

For the molecule `C=CCOC(=O)C(C(C)=O)C(NC(=O)OC)c1ccc2ccccc2c1` (stereo not given), the Potency entry was “inactive”.

In the case of `CCC(=O)CC(NC(=O)OC)c1ccc(F)cc1` (stereo not given), the Potency result was “inactive”.

Turning to `COC1(C#CC2C=CC(OC(C)=O)C(COC(C)=O)O2)CCCCC1` (stereo not given), the Potency result is “inactive”.

For `C=CCC1(C)OC=Cc2nc3cc(Cl)c(Cl)cc3nc21` (stereo not given), the Potency result was “inactive”.

`COc1ccc(O[C@H]2C=C[C@@H](c3ccccc3)O[C@H]2COC(=O)CC/C(C)=N/OCC[C@@H]2C=C[C@H](OC(C)=O)[C@H](COC(C)=O)O2)cc1`: the Potency is 3.98 µM (active).

With `CCN1C(C)=C(C(=O)OC)C(c2ccccc2)N2C(=O)[C@](O)(C(=O)OC)C(c3ccccc3)C(C(C)=O)=C12` (stereo not given in full), the Potency entry is “inactive”.

Take `O=C1C=C[C@@H](O)[C@@H]2[C@H]3C(=O)N(c4ccc(F)cc4F)C(=O)[C@@H]3CC[C@@H]12`: the Potency entry was “inactive”.

As to `CCCCc1nc2c(c3c1CC(C)OC3)CN(CCOc1ccccc1)CC2` (stereo not given), the Potency result was “inactive”.

Consider `CC(=O)OCC1OC(C#Cc2ccccc2)C=CC1OC(C)=O` (stereo not given), for which the Potency entry is “inactive”.

As to `C=CCOC(=O)C(C(C)=O)C(NC(=O)OC)c1ccco1` (stereo not given), the Potency result was “inactive”.

Turning to `CC1CCC2C(=O)OC(CN=[N+]=[N-])CN2C1c1ccc(Br)cc1` (stereo not given), the Potency result was “inactive and 1 µM (active)”.

In the case of `CCOC(=O)[C@]1(C(NC(=O)OC)c2ccccc2)CCCC1=O` (stereo not given in full), the Potency entry is “inactive”.

For `CC1Cc2c(COc3ccccc3)nc3c(c2CO1)CN(CCOc1ccccc1)CC3` (stereo not given), the Potency entry was “inactive”.

As for `CCC(=O)[C@]12O[C@@]3(C4C(=O)OCCC41)N(CC)C(C)=C(C(=O)OC)C(c1ccccc1)N3C2=O` (stereo not given in full), the Potency entry was “inactive”.

On to `COC(=O)C1=C(C)N(Cc2ccccc2)[C@]23O[C@](C(=O)OC)(C(=O)N2C1c1ccccc1)C1C(=O)N(c2ccccc2)C(=O)C13` (stereo not given in full), for which the Potency entry is “inactive”.

Consider `C#CC(C)OC(=O)c1nnc2c3ccccc3n(COC)c2n1` (stereo not given), for which the Potency entry was “inactive”.

Take `CC(C)CN1CCc2nc(-c3ccccc3)c3c(c2C1)COC(C)C3` (stereo not given): the Potency result is “inactive”.

Consider `COC(=O)NC(c1ccco1)[C@]1(C(C)=O)CCCC1=O` (stereo not given in full), for which the Potency entry is “inactive”.

Consider `OCC1OC(c2ccc3c(c2)OCO3)C=CC1Oc1ccc(C2CCCC2)cc1` (stereo not given), for which the Potency result was “inactive”.

Regarding `C=C(C)C(O)/C=C/C=C/c1ccccc1` (stereo not given), the Potency entry was “inactive”.

In the case of `COC(=O)C1=C(C)N(Cc2ccccc2)C2=C3C(=O)N(C)C(=O)C3[C@@](O)(C(=O)OC)C(=O)N2C1c1ccccc1` (stereo not given in full), the Potency result was “inactive”.
